According to the supplement of paper PMC7595190:
Structures can show the parent of a compound that is named as a salt. A number with no mark means an inactive call.

Columns and labels:
Assay in all cases: CellTox Green cytotoxicity fluorescence relative to DMSO vehicle (fold of vehicle RFU); higher = more cell death (loss of membrane integrity), active = 2 or more
[1] = test system: CMK
Outline: (§1)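 MV4-11, CMK and Kasumi-1 cells were plated in 96-well black optical-bottom plates at 4.0 × 10^4 cells per well, and CellTox Green reagent was added at the time of seeding. Single compounds from the Selleckchem apoptosis library were diluted in DMSO and added at final concentrations of 0.01, 0.1 and 1 µM, with 0.1% DMSO as vehicle. Plates were kept at 37 °C and 5% CO2 and read at 24, 48 and 72 h (Ex 485 nm, Em 520 nm). Cytotoxicity reflects loss of membrane integrity and is given as fluorescence relative to the DMSO vehicle, expressed as fold.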

[2] = test system: Kasumi-1
Outline: as §1

[3] = test system: MV4-11
Outline: as §1

| Structure (SMILES) | CellTox Green cytotoxicity fluorescence ([1]; 0.01 µM, 24 h) | CellTox Green cytotoxicity fluorescence ([1]; 0.01 µM, 48 h) | CellTox Green cytotoxicity fluorescence ([1]; 0.01 µM, 72 h) | CellTox Green cytotoxicity fluorescence ([1]; 0.1 µM, 24 h) | CellTox Green cytotoxicity fluorescence ([1]; 0.1 µM, 48 h) | CellTox Green cytotoxicity fluorescence ([1]; 0.1 µM, 72 h) | CellTox Green cytotoxicity fluorescence ([1]; 1 µM, 24 h) | CellTox Green cytotoxicity fluorescence ([1]; 1 µM, 48 h) | CellTox Green cytotoxicity fluorescence ([1]; 1 µM, 72 h) | CellTox Green cytotoxicity fluorescence ([2]; 0.01 µM, 24 h) | CellTox Green cytotoxicity fluorescence ([2]; 0.01 µM, 48 h) | CellTox Green cytotoxicity fluorescence ([2]; 0.01 µM, 72 h) | CellTox Green cytotoxicity fluorescence ([2]; 0.1 µM, 24 h) | CellTox Green cytotoxicity fluorescence ([2]; 0.1 µM, 48 h) | CellTox Green cytotoxicity fluorescence ([2]; 0.1 µM, 72 h) | CellTox Green cytotoxicity fluorescence ([2]; 1 µM, 24 h) | CellTox Green cytotoxicity fluorescence ([2]; 1 µM, 48 h) | CellTox Green cytotoxicity fluorescence ([2]; 1 µM, 72 h) | CellTox Green cytotoxicity fluorescence ([3]; 0.01 µM, 24 h) | CellTox Green cytotoxicity fluorescence ([3]; 0.01 µM, 48 h) | CellTox Green cytotoxicity fluorescence ([3]; 0.01 µM, 72 h) | CellTox Green cytotoxicity fluorescence ([3]; 0.1 µM, 24 h) | CellTox Green cytotoxicity fluorescence ([3]; 0.1 µM, 48 h) | CellTox Green cytotoxicity fluorescence ([3]; 0.1 µM, 72 h) | CellTox Green cytotoxicity fluorescence ([3]; 1 µM, 24 h) | CellTox Green cytotoxicity fluorescence ([3]; 1 µM, 48 h) | CellTox Green cytotoxicity fluorescence ([3]; 1 µM, 72 h) |
| --- | --- | --- | --- | --- | --- | --- | --- | --- | --- | --- | --- | --- | --- | --- | --- | --- | --- | --- | --- | --- | --- | --- | --- | --- | --- | --- | --- |
| CC(=O)N1c2ccc(-c3ccc(C(=O)O)cc3)cc2[C@H](Nc2ccc(Cl)cc2)C[C@@H]1C | 0.995 | 1.1 | 0.996 | 1.2 | 1.71 | 1.37 | 1.33 | 1.93 | 1.57 | 0.959 | 0.98 | 1.03 | 1.06 | 1.36 | 1.49 | 1.09 | 1.66 | 1.92 | 0.931 | 0.997 | 1.17 | 0.975 | 1.43 | 2.03 (active) | 1.09 | 1.87 | 2.28 (active) |
| CCO[C@@H]1OC(=O)C[C@@H]1NC(=O)[C@@H]1CCCN1C(=O)[C@@H](NC(=O)c1ccc(N)c(Cl)c1)C(C)(C)C | 0.989 | 0.988 | 1 | 0.971 | 0.981 | 0.995 | 0.96 | 0.975 | 1.03 | 0.954 | 0.953 | 0.948 | 0.98 | 0.961 | 0.948 | 0.997 | 1.02 | 1.03 | 0.972 | 0.981 | 0.987 | 0.995 | 0.989 | 0.996 | 1 | 1 | 1.01 |
| COc1c/c(=C2\C=c3ccccc3=N2)[nH]/c1=C\c1[nH]c(C)cc1C [Obatoclax Mesylate] | 0.914 | 0.907 | 0.894 | 0.921 | 0.88 | – | 1.01 | 1 | 0.819 | 0.975 | 0.917 | 0.921 | 0.977 | 1.01 | 1.05 | 1.17 | 1.31 | 1.42 | – | – | – | – | – | – | – | – | – |
| FC(F)(F)c1ccc(CNc2ccc(Cc3c[nH]c4ncc(Cl)cc34)cn2)cn1 [Pexidartinib] | 1.01 | 1 | 0.979 | 0.99 | 1 | 0.967 | 0.964 | 0.989 | 0.967 | 0.99 | 0.998 | 0.956 | 1 | 1 | 1.03 | 1.04 | 1.12 | 1.2 | 1.01 | 1 | 1.01 | 1.07 | 1.17 | 1.21 | 1.09 | 1.41 | 1.74 |
| COCC[n+]1c2c(n(Cc3cnccn3)c1C)C(=O)c1ccccc1C2=O [Sepantronium Bromide] | 0.916 | 0.91 | 0.922 | 0.955 | 1.02 | 0.927 | 1.06 | 1.53 | 1.41 | 1.02 | 1.03 | 1.11 | 1.08 | 1.41 | 1.57 | 1.5 | 2.08 (active) | 2.15 (active) | 0.95 | 0.938 | 0.957 | 1.02 | 1.83 | 2.14 (active) | 1.35 | 2.26 (active) | 2.48 (active) |
| CCOC(=O)C1=C(N)Oc2ccc(Br)cc2C1C(C#N)C(=O)OCC (stereo unspecified) | 0.931 | 0.915 | 0.892 | 0.944 | 0.948 | 0.975 | 0.954 | 0.967 | 0.968 | 0.946 | 0.93 | 0.927 | 0.923 | 0.902 | 0.875 | 1.01 | 1.05 | 1.06 | 0.97 | 0.991 | 1.01 | 0.944 | 0.944 | 0.948 | 0.96 | 0.957 | 0.957 |
| Nc1ccccc1NC(=O)c1cnccn1 | 0.987 | 0.99 | 0.976 | 0.967 | 0.987 | 1.02 | 0.965 | 1.02 | 1.11 | 0.967 | 0.96 | 0.904 | 0.988 | 0.995 | 0.988 | 0.932 | 1 | 1.06 | 0.953 | 0.952 | 0.937 | 0.964 | 0.984 | 0.99 | 0.954 | 0.989 | 1.01 |
| COc1nc(-c2ccc3c(c2)OCO3)n(-c2ccc(NC(=O)CSc3ccccc3)cc2)n1 [SecinH3] | 1.03 | 1.04 | 1.05 | 0.992 | 0.997 | 0.985 | 0.996 | 1.01 | 1.01 | 1.02 | 1.03 | 1.04 | 1.02 | 1.02 | 1.01 | 0.941 | 0.989 | 1.02 | 1.02 | 1.02 | 1.02 | 1.01 | 1.01 | 1 | 1 | 1.03 | 1.05 |
| O=C1CCC(N2C(=O)c3ccccc3C2=O)C(=O)N1 (stereo unspecified) [Thalidomide] | 0.979 | 0.985 | 0.989 | 0.945 | 0.95 | 0.986 | 0.982 | 0.962 | 1.19 | 0.98 | 0.96 | 0.95 | 0.938 | 0.934 | 0.908 | 0.972 | 0.981 | 0.997 | 0.964 | 0.959 | 0.973 | 0.954 | 0.962 | 0.958 | 0.952 | 0.965 | 1.12 |
| CCC(CC)n1ccc2c(C(=O)NCc3c(C)cc(C)[nH]c3=O)cc(C#N)cc21 | 0.768 | 0.767 | 0.8 | – | – | – | – | – | – | – | – | – | 0.942 | 0.956 | 0.925 | 1.01 | 0.971 | 0.978 | – | – | – | – | – | – | – | – | – |
| CN[C@@H](C)C(=O)N[C@H](C(=O)N1CCC[C@H]1c1nc(C(=O)c2ccc(F)cc2)cs1)C1CCCCC1 | 0.96 | 0.958 | 0.993 | 0.965 | 0.981 | 1.03 | 0.964 | 0.991 | 0.981 | 0.997 | 0.955 | 0.955 | 0.998 | 1.02 | 1.04 | 1.03 | 1.1 | 1.17 | 0.99 | 0.973 | 0.977 | 0.975 | 0.99 | 1 | 0.969 | 1.02 | 1.03 |
| CCS(=O)(=O)N1CCN(c2ccc(Nc3ncc(C(N)=O)c(NC4CC4)n3)cc2)CC1 [Cerdulatinib] | 0.961 | 0.986 | 0.983 | 0.961 | 1.07 | 0.888 | 1.13 | 1.64 | 1.34 | 0.959 | 0.983 | 1.01 | 0.98 | 1.06 | 1.07 | 0.928 | 1.08 | 1.15 | 0.937 | 0.94 | 0.941 | 0.942 | 0.965 | 0.965 | 0.949 | 1.07 | 1.11 |
| CNC(=O)c1ccc(Nc2ncc(C(F)(F)F)c(NCc3nccnc3N(C)S(C)(=O)=O)n2)cc1 [Defactinib] | 0.942 | 0.942 | 0.941 | 0.923 | 0.931 | 0.915 | 0.945 | 1.01 | 0.889 | 0.961 | 0.964 | 0.942 | 0.955 | 0.958 | 0.956 | 0.931 | 0.985 | 0.991 | 0.944 | 0.943 | 0.952 | 0.955 | 0.991 | 1.01 | 1 | 1.12 | 1.29 |
| COc1ccc(CCNCc2ccc(OCc3ccc(Cl)nc3)c(OC)c2)cc1OC | 0.968 | 0.978 | 0.979 | 0.96 | 0.955 | 0.961 | 0.94 | 0.968 | 0.996 | 0.943 | 0.942 | 0.931 | 0.953 | 0.936 | 0.949 | 0.975 | 0.987 | 0.979 | 0.971 | 0.978 | 0.996 | 0.949 | 0.961 | 0.967 | 0.953 | 0.949 | 0.945 |
| CCCC[C@@H](C=O)NC(=O)[C@H](CC(C)C)NC(=O)OCc1ccccc1 [Calpeptin] | 1 | 0.98 | 0.961 | 0.992 | 1 | 1.02 | 0.994 | 1.01 | 1.01 | 0.957 | 0.968 | 0.962 | 0.965 | 0.93 | 0.913 | 1.01 | 1.02 | 1.03 | 0.979 | 0.988 | 0.986 | 1.01 | 1.02 | 1.01 | 1.01 | 1.01 | 0.999 |
| C[C@H]1Oc2cc(cnc2N)-c2c(nn(C)c2C#N)CN(C)C(=O)c2ccc(F)cc21 | 0.989 | 0.966 | 0.982 | 0.951 | 0.957 | 0.948 | 1 | 1.05 | 1.07 | 1.05 | 1.01 | 1.01 | 1.01 | 0.988 | 0.997 | 0.922 | 0.929 | 0.914 | 0.984 | 0.959 | 0.958 | 0.992 | 0.992 | 0.992 | 0.964 | 0.976 | 0.975 |
| COC(=O)[C@H](CCSC)NC(=O)c1ccc(NC[C@@H](N)CS)cc1-c1ccccc1 | 0.934 | 0.924 | 0.941 | 0.896 | 0.897 | 0.941 | 0.938 | 0.978 | 1.04 | 0.974 | 0.922 | 0.926 | 0.932 | 0.927 | 0.924 | 0.941 | 0.973 | 0.997 | 0.942 | 0.936 | 0.953 | 0.947 | 0.943 | 0.932 | 0.927 | 0.931 | 0.944 |
